FMDV inh – High Throughput Screening for Foot and Mouth Disease Virus Antivirals | FMDV antiviral cell-based qHTS | Potency, µM (doses to about 57.9 µM), for the others: top-dose activity change, negative = inhibition, usual class: inhibitors | hit rate 1.2% among 410,000 | AID 1159524, 2015; calls by dose curve; tested in HEK293T cells; note: read-out not given here; potency is the fitted concentration of half-maximal effect; % is set by controls: 0 for no effect and ±100 for the full control effect; nearly all actives have a fitted effect of over 45% in size
SARS PLP yeast – qHTS of Yeast-based Assay for SARS-CoV PLP; S. cerevisiae expressing SARS-CoV PLpro, growth rescue; Potency, µM (titrated, usually from 32.9 µM), for inactives: at the top dose activity, positive = growth rescue, actives largely listed as activators; hit rate 0.19% among 330,000; calls by dose curve; note: potency is the fitted concentration of half-maximal effect; 0% is about no effect; nearly all actives have a fitted effect of over 55% in size
HCV inhibitor – qHTS Assay for Inhibitors of Hepatitis C Virus (HCV) | Huh7.5.1 HCVcc-Cre infection, luciferase reporter, 44 h | Potency, µM (highest dose often 41.8 µM), for inactives: at the top dose activity change, negative = inhibition, hits mostly inhibitors | hit rate 3.4% among 340,000 | AID 651820, 2012; active = well fitted inhibition curve with a large enough effect; inconclusive = small, poorly fitted or top-dose-only effect, or another doubt; inactive = no such curve, though single readings can be large or run the other way; note: potency is the fitted concentration of half-maximal effect; % is set by controls: 0 for no effect and ±100 for the full control effect
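A cell-based infection assay in which seeded cells (1,000 per well) receive test compound after 4 h, are inoculated with HCVcc-Cre at approximately 0.5 moi, and are incubated 44 h before luminescence detection.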
HCMV inh – qHTS Assay for inhibitors of the human cytomegalovirus (HCMV); HFF cells, HCMV-luciferase reporter, 72 h; active compounds read low; activity change, negative = inhibition, % at 57.5 µM; hit rate 4.5% among 410,000; in the data active = activity change below about -60%; inconclusive = no clear call, values can overlap the other calls; inactive = above about -39%; note: % is set by controls: 0 for no effect and ±100 for the full control effect
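Two compound doses tested in HFFs infected with HCMV-luciferase, MOI 1 PFU/cell, 72 h at 37C. Lysate luminescence read with OneGlo; data normalized against buffer-only and 10uM Salinomycin inhibitor controls.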
LASV entry inh – qHTS for Inhibitors of binding or entry into cells for Lassa Virus; Lassa virus pseudotype entry inhibition, cell reporter; Potency, µM (doses to about 37.9 µM), inactives show top-dose activity change, negative = inhibition, hits mostly inhibitors; hit rate 1.2% among 300,000; AID 540256, 2011; calls by dose curve; tested in HEK293 cells; note: potency is the fitted concentration of half-maximal effect; % is set by controls: 0 for no effect and ±100 for the full control effect; nearly all actives have a fitted effect of over 50% in size
Marburg entry inh – qHTS for inhibitors of binding or entry into cells for Marburg Virus. Marburg virus pseudotyped entry inhibition, cell reporter. Potency, µM (doses to about 37.8 µM), inactives show top-dose activity change, negative = inhibition, hits mostly inhibitors. hit rate 1.8% among 300,000. AID 540276, 2011; calls by dose curve; tested in HEK293 cells; note: potency is the fitted concentration of half-maximal effect; % is set by controls: 0 for no effect and ±100 for the full control effect
The depositor's hits bear a star; ? = inconclusive; nt = no result shown; [ ] = another dose, or the depositor's remark. This is a sample that favours compounds with a hit; in the whole collection about 8% have one here.

SMILES	FMDV inh	SARS PLP yeast	HCV inhibitor	HCMV inh	LASV entry inh	Marburg entry inh
C/C=C/C1=CC(=O)C[C@H](c2ccc3c(c2)OCO3)C1	-24%	1%	11%	29	nt	nt
COc1ccc(CC(=O)Nc2cccc3ccccc23)cc1OC	?	0%	?	-85*	?	-26%
CCCCCn1c(=O)[nH]c2cc(C(=O)N3CCN(c4cc(Cl)ccc4C)CC3)ccc2c1=O	-19%	nt	nt	-10	2%[46.1 µM]	-3%[46.1 µM]
CCC(Oc1ccccc1)C(=O)OCC(=O)N(CC)c1c(N)n(Cc2ccccc2)c(=O)[nH]c1=O (centres undefined)	-24%	-3%	-7%	10	5%	-17%
COCCCNC(=O)c1cc(-c2ccc(OC)cc2)nc2n[nH]c(-c3ccc(Cl)cc3)c12	0%	nt	nt	-8	4%[46.1 µM]	nt
Cc1cccc(N2C(=O)c3cccc4c(N(C)CCO)ccc(c34)C2=O)c1	?	-3%	11µM*	nt	-8%	?
C#CCOCCOCCOCCNc1nc(N2CCN(C(=O)CCCCCCCCCCNC(=O)[C@@H](CCSC)n3cc(CCO)nn3)CC2)nc(N2CCN(C(=O)CCCCCCCCCCNC(=O)[C@@H]([C@H](C)O)n3cc(C)nn3)CC2)n1	-24%	9%	-13%	-72*	nt	nt
Cn1nc(C(C)(C)C)cc1C(=O)N1CCCCC1c1cc(C(=O)NCc2ccc(F)cc2)no1 (centres undefined)	?	nt	nt	-75*	nt	nt
COc1cc(Nc2c3c(nc4ccccc24)CCCC3)cc(OC)c1OC	-10%	0%	-21%	-36	-19%[46.1 µM]	4.5µM*
Cc1cc(N=Nc2ccccc2C)ccc1N	31%	nt	13µM*	27	-14%	-11%[46.1 µM]
N[C@@H](Cc1ccccc1)c1nnc(SCc2ccccc2Cl)o1	1%	-1%	-3%	-70*	19%	-16%
COc1ccc(/C=N/NC(=O)c2ccc(CN3C(=O)c4cccc5cccc3c45)cc2)cc1O	-4%	1%	?	-26	-4%	?
CCC[C@H]1[C@@H](NC(=O)Nc2cc(Cl)cc(Cl)c2)CC[C@@]23CCCN2C(=O)CCC[C@@H]13	nt	nt	nt	-27	nt	nt
COc1cccc([C@@H]2Oc3ccc(OC)cc3C[C@H]2OC(=O)N[C@H]2CCCc3ccccc32)c1	nt	nt	nt	nt	nt	3%[14.2 µM]
CCOC(=O)C1=NN(c2ccccc2)C(=O)/C1=C\c1ccc(N(C)C)cc1	18µM*	-5%	11%	-11	-1%	-3%
COc1ccc(CN2CCOc3c(cc(-c4cccc(OC)n4)cc3OC)C2)c(O)c1	-2%	nt	nt	nt	nt	nt
CCOc1ccc(-c2[nH]ncc2-c2ccc(OC)c(OC)c2)c(O)c1	0%	-8%	?	?	?	?
CCOC(=O)c1c(NC(=O)CNCCO)sc(C)c1C	0%	0%	?	7	3%	23%
COC(=O)c1[nH]c2cc(OC)ccc2c1NC(=O)CCN1CCN(c2ccccc2)CC1	-11%	7%	-12%	-3	-3%	-13%
Cc1ccc(C(=O)NCc2ccccc2)cc1NC(=O)c1nsc2ccccc12	32%	nt	nt	48	-16%[46.1 µM]	nt
Nc1c(C(=O)Nc2ccc(C(=O)O)cc2)sc2nc3c(cc12)CCCC3	16µM*	nt	nt	27	?	25%[46.1 µM]
COc1ccc(CCNC(=O)c2c(N)n(CCN3CCOCC3)c3nc4ccccc4nc23)cc1OC	nt	4%	?	39	18µM*	?
CN1CCN(c2nc(N3CCN(c4ccccc4)CC3)ncc2F)CC1	nt	-4%	6.3µM*	-29	-17%	?
C1=C(c2c[nH]c3ccccc23)CCN(Cc2ccccc2)C1	-11%	4%	?	-97*	nt	nt
Cc1ccc(C)c(CSc2nnc(C)n3c2cc2sccc23)c1	3%	nt	nt	-19	-22%[46.1 µM]	nt
N#Cc1sc2nc3c(cc2c1N)CCCC3	0%	-53%	1%	-64*	-1%	?
O=C(NC(=S)NC1CCS(=O)(=O)C1)c1ccccc1 (centres undefined)	2%	0%	7%	-29	nt	nt

High-throughput results (PubChem BioAssay)
